Active and inactive are the calls of the source. The calls were made as follows: active = hit-call score of the fitted dose curve at least 0.9, where 1 is the maximum; inactive = score below 0.9.
Molecular target: Transcriptional activator Myb (Homo sapiens) (UniProt P10242)
Assay: ATG_Myb_CIS: Attagene CIS-FACTORIAL HepG2 Assay for human Myeloblastosis (Myb) Proto-Oncogene Transcription Factor (AID 2282986)
Settings: HepG2 Attagene CIS-FACTORIAL Myb reporter transcription; actives raise or lower the signal
Procedure, shortened: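 In this HepG2 transient-transfection format, cis-regulated reporter mRNA is quantified 24 h post-dosing by RT-PCR with capillary electrophoresis, fitted bidirectionally to DMSO baseline.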

Chain of Transcriptional activator Myb (Homo sapiens) (P10242 whole entry, looked up): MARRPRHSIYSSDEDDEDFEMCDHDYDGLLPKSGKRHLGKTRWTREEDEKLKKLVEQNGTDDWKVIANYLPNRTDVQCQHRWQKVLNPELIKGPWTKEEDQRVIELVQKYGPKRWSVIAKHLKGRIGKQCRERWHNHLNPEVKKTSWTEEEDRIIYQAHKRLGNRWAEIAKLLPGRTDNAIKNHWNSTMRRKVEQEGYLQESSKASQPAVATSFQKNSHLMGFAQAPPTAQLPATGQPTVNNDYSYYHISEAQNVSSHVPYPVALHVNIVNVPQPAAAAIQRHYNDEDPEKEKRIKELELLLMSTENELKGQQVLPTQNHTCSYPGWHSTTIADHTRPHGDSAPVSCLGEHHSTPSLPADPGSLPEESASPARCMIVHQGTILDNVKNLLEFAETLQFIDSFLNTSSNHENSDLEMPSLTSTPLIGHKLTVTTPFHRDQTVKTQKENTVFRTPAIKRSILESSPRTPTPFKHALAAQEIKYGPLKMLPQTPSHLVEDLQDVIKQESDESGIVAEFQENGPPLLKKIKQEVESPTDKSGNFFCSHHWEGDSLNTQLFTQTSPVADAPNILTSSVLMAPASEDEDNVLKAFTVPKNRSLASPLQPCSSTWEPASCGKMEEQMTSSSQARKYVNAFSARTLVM

outcome, inactive:
CCCNC(=O)NS(=O)(=O)c1ccc(Cl)cc1
COCC(C)N (centres undefined)
COc1cc(C)ccc1C(C)C
Cc1cc(C)c(C)c(C)c1
C=CC(=O)OCCOC(=O)C=C
CCCc1ccc(OC)cc1
C=C[Si](OC(C)=O)(OC(C)=O)OC(C)=O
O=C(O)c1cc2ccccc2nc1C(=O)O
COC=O
CC(C)(C)c1ccc(OC(=O)c2ccccc2O)cc1
Cc1ccc(N/N=c2\c(=O)cc/c(=N/Nc3ccc(S(=O)(=O)O)cc3)c2=O)c(C)c1
O=S(=O)(O)CC(O)CCl (centres undefined)
O=c1c2ccccc2nnn1CCl
Cc1ccc(OC(=O)CC(C)C)cc1
C1CN(SSN2CCOCC2)CCO1
CCCOCCOCCOCCO
N#CCc1ccc(Cl)cc1Cl
O=C1C(N(CO)C(=O)NCO)N(CO)C(=O)N1CO (centres undefined)
Cn1c(=O)[nH]c2ncn(C)c2c1=O
CCCCCCCCc1ccc(Nc2ccc(CCCCCCCC)cc2)cc1
CC/C=C\CCOC(=O)CCCCC
O=c1n(CCO)c(=O)n(CCO)c(=O)n1CCO
O=CC1CC1
CO[Si](OC)(OC)c1ccccc1
O=S1(=O)OC(c2ccc(O)cc2)(c2ccc(O)cc2)c2ccccc21
O=C1CCCCCN1SSN1CCCCCC1=O
CCCCCCCC(C)=O
NC(=O)N=NC(N)=O
C=CC(=O)NC(C)(C)CS(=O)(=O)O

Reference: PubChem BioAssay (EPA / NIEHS)
